# Assay outcomes: PubChem BioAssay, NMMLSC
# Rows were chosen to be rich in hits. Some 3.5% of all compounds tested hit in one or more screens of this group.
# Anthrax LF inh2 – Bacillus anthracis LF protease inhibitors, primary screen, biochemical, multiplex microsphere, MLPCN library. Lethal factor (Bacillus anthracis), P15917. multiplex microsphere protease cleavage assay. inhibition, % at 10 µM. hit rate 0.12% among 360,000. AID 588501, 2011; note: plate controls were buffer without enzyme for full effect and enzyme alone for no effect
# Target sequence (P15917 whole entry, looked up): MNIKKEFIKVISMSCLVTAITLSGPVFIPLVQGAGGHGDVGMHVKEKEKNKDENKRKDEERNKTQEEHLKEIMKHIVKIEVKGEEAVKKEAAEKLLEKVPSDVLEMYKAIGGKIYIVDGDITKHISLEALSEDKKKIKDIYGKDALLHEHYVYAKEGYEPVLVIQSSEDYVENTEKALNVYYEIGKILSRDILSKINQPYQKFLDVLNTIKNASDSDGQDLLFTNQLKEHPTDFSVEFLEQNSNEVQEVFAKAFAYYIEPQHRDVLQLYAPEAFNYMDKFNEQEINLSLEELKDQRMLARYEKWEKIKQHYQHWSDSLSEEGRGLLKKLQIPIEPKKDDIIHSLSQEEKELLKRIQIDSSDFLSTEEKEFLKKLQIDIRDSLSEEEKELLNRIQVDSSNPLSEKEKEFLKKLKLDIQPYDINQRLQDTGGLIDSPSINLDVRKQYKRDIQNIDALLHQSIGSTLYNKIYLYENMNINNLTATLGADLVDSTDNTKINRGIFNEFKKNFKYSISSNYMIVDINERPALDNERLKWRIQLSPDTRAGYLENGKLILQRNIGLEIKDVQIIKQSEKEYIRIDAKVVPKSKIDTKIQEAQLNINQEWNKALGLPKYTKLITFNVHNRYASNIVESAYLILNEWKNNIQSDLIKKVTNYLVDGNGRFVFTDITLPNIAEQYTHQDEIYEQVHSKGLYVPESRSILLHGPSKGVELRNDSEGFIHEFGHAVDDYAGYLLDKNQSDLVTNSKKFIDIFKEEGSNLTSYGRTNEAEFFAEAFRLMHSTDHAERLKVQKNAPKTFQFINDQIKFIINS
# BoNT A protease – BoNT/A light chain protease inhibitors, primary screen, biochemical, flow cytometry, MLPCN library; Botulinum neurotoxin type A light chain protease (Clostridium botulinum A str. ATCC 3502); multiplex microsphere protease substrate cleavage; inhibition, % at 10 µM; hit rate 0.17% among 360,000; AID 588499, 2011; note: plate controls were buffer without enzyme for full effect and enzyme alone for no effect
# BoNT F protease – BoNT/F light chain protease inhibitors, primary screen, biochemical, flow cytometry, MLPCN library | Botulinum neurotoxin type F light chain protease (Clostridium botulinum) | Multiplex microsphere protease cleavage assay | inhibition, % at 10 µM | hit rate 0.22% among 360,000; in the data active = inhibition above about 35%, passing the limit was not always enough; inconclusive = no clear call, values can overlap the other calls; note: plate controls were buffer without enzyme for full effect and enzyme alone for no effect
# Autofluor counter – flagged as autofluorescent in microsphere protease counterscreen; compound autofluorescence counterscreen, microsphere flow cytometry; hits give high values; fluorescence intensity (concentration not given with the values); hit rate 3.1% among 360,000; AID 624483; in the data active = fluorescence intensity above about 16000; inconclusive = no clear call, values can overlap the other calls
# Starred values were filed as active, the others as inactive; ? = inconclusive; ! = not confirmed by another sample. Cut-off read from the data, not from the text of the source, unless noted: active = inhibition above about 30%; inconclusive = no clear call, values can overlap the other calls; inactive = below that.
SMILES,Anthrax LF inh2,BoNT A protease,BoNT F protease,Autofluor counter
S=C(NN=C(C1CC1)C1CC1)Nc1ccccc1,-3,-2,-5,17259*
CCOC(=O)CNC(=O)c1ccccc1,1,0,0,2512
COc1ccc(OCCCC(=O)Nc2cc(Cl)ccc2-n2cncn2)cc1,-20,-87,-131,17700*
CCOC(=O)C1=C(C)NC(C)=C(C(=O)OCC)C1,-4,?,?,18757*!
CCCCNC(=O)c1ccc(NC(=O)CC2SC(N3CCCC3)=NC2=O)cc1 (stereo not drawn),0,0,-2,6313
C(=C\CSc1nnnn1-c1ccccc1)/CSc1nnnn1-c1ccccc1,-3,1,3,20060*
COc1cc(C2CC(=O)c3cnc(NC(=O)COc4ccccc4)nc3C2)cc(OC)c1OC (stereo not drawn),-2,4,6,21520*
O=[N+]([O-])/C=C/c1cn(Cc2ccc(F)cc2)c2ccccc12,31*,38*,27,6767
COc1cccc(NC(=O)Cn2c(SCC(=O)N3CCOCC3)nc3ccccc32)c1,-5,?,-2,16158*
Cc1ccc(CSc2nncn2-c2ccccn2)cc1,2,0,-20,4052
O=C(O)CC(CN1C(=O)c2ccccc2C1=O)c1ccccc1 (stereo not drawn),-3,0,-8,5592
c1ccc(Cc2c[nH]c3ccccc23)cc1,6,2,?,2846
O=S1(=O)CC(N2CCC(Cc3ccccc3)CC2)CN1C1CCCC1 (stereo not drawn),0,1,1,5427
CCN1C(=O)/C(=C\N(C)C)c2ccccc21,-9,-2,-13,7006
CCOC(=O)C1=C(O)CCn2c1nc1ccccc12,-7,9,11,19422*
S=C(NCCc1ccccc1)N1Cc2cc(-c3ccccc3)ccc2-n2nncc2C1,12,5,6,5567
CC1CCN(CCCCOc2ccccc2F)CC1,2,3,0,4189
Cc1ccc2c3c(c(SCC(=O)Nc4nonc4C)nc2c1)CCCC3,-3,?,-1,23233*
COCc1nc2ccccc2n1Cc1cccc(C)c1,-1,-2,-5,16897*
Cc1cc(N2CCCC2)c(C)cc1C=O,-4,2,-17,22088*
COc1ccccc1-c1cc2nc(-c3ccccc3)cc(N3CCN(C(=O)c4ccoc4)CC3)n2n1,-5,0,-7,3639
CC1(C)CC(=O)C=C(Nc2cc(-c3ccccc3)[nH]n2)C1,-1,4,6,21249*
COc1ccccc1CN(C)C(=O)C(NC(=O)Cc1cccc2ccccc12)C(C)C (stereo not drawn),-10,0,-2,3760
CCOC(=O)c1c(NC(C)=O)sc2c1CCC(C=O)=C2Sc1ccccc1,41*,50*,40*,7887
CCOC(=O)c1c(C)[nH]c(C)c1C(=O)COC(=O)c1cccc(S(=O)(=O)N(CC)CC)c1,-2,0,-4,3602
SMILES,Anthrax LF inh2,BoNT A protease,BoNT F protease,Autofluor counter
CCOC(=O)CC(C(=O)OCC)P(=O)(c1ccccc1)c1ccccc1 (stereo not drawn),-1,0,-5,2036
COCCN(Cc1ccccc1)C(=O)c1ccc(C(=O)c2ccccc2)cc1,-1,1,-6,6618
O=C(CSc1cccc(C(F)(F)F)c1)Nc1ccc(Cl)cc1Cl,0,?,-2,19968*
COc1nc(OC)nc(N2CCC(C(=O)NCc3cccs3)CC2)n1,0,?,3,21111*
O=C(Nc1ccccc1)Nc1cccc(C(F)(F)F)c1,-7,-1,1,4369
CCN1C(=O)CC(N2CCN(C(c3ccccc3)c3ccccc3)CC2)C1=O (stereo not drawn),2,0,-12,3331
O=C(COC(=O)c1cnccn1)c1ccc(Br)cc1,-2,1,-10,3712
CC(C)(C)NC(=O)COc1ccc(CNn2nnnc2N)cc1,2,0,2,3463
Cc1ccccc1OC1CCN(C(=O)c2cc(COc3ccccc3)on2)CC1,-3,0,-4,6345
CCC(Sc1nc(C)cc(=O)[nH]1)C(=O)Nc1nc2c(s1)CCCC2 (stereo not drawn),-7,?,-3,22164*
O=C(NC1(C(F)(F)F)C(=O)Nc2c1c(=O)[nH]c(=O)n2Cc1ccccc1)c1ccco1 (stereo not drawn),-2,-1,1,22776*
